# Anthrax LF prot: Bacillus anthracis LF protease inhibitors, primary screen, biochemical, multiplex microsphere, MLPCN library; multiplex microsphere protease cleavage assay; inhibition, % at 10 µM; 360,000 compounds, 0.12% hits; also: plate controls were buffer without enzyme for full effect and enzyme alone for no effect
# BH1578 lux ind: inducers of Vibrio cholerae quorum light production without autoinducers, primary screen, BH1578 luxS cqsA deficient, single point | V. cholerae BH1578 lux reporter, luminescence, 6 h | activation, % at 18.7 µM | 350,000 compounds, 0.16% hits; in the data active = activation mostly above about 9.7%, no sharp cut-off; inconclusive = no clear call, values can overlap the other calls; inactive = mostly below about 3.7%
# Bead autofluor: flagged as autofluorescent in microsphere protease counterscreen. compound autofluorescence counterscreen, microsphere flow cytometry; stronger effect = higher value. fluorescence intensity (no concentration beside the values). 360,000 compounds, 3.1% hits. AID 624483; in the data active = fluorescence intensity above about 16000; inconclusive = no clear call, values can overlap the other calls
# MazEF act: activators of E. coli MazEF toxin-antitoxin RNase, primary screen, biochemical, fluorescence, uHTS | AID 504720, 2011 | FAM/BHQ RNA-DNA oligo cleavage fluorescence, 5 h | Endoribonuclease toxin MazF (Escherichia coli (strain K12)), P0AE70 | 350,000 compounds, 0.32% hits | activation, % at 20 µM; in the data active = activation above about 50%
# BoNT A protease: BoNT/A light chain protease inhibitors, primary screen, biochemical, flow cytometry, MLPCN library; multiplex microsphere protease substrate cleavage; inhibition, % at 10 µM; Botulinum neurotoxin type A light chain protease (Clostridium botulinum A str. ATCC 3502); 360,000 compounds, 0.17% hits; also: plate controls were buffer without enzyme for full effect and enzyme alone for no effect
# BoNT F protease: BoNT/F light chain protease inhibitors, primary screen, biochemical, flow cytometry, MLPCN library; Botulinum neurotoxin type F light chain protease (Clostridium botulinum); Multiplex microsphere protease cleavage assay; inhibition, % at 10 µM; 360,000 compounds, 0.22% hits; AID 588497, 2011; in the data active = inhibition above about 35%, passing the limit was not always enough; inconclusive = no clear call, values can overlap the other calls; also: plate controls were buffer without enzyme for full effect and enzyme alone for no effect
# An asterisk follows results filed as active; i = inactive; ? = inconclusive; · = not tested or not shown. Sampled rows, rich in hits. Any-hit rate of the full collection: about 3.9%. Rule as the data show it, unless noted: active = inhibition above about 30%; inconclusive = no clear call, values can overlap the other calls; inactive = below that.
SMILES,Anthrax LF prot,BH1578 lux ind,Bead autofluor,MazEF act,BoNT A protease,BoNT F protease
CC1Nc2ncnc(N3CCN(c4ccccc4)CC3)c2N(Cc2ccc(Br)cc2)C1=O (centres undefined),-6,i,4126,5,0,-1
CCC(CC)COC(=O)C(C#N)c1nc2ccccc2nc1N1CCN(CC)CC1 (centres undefined),10,i,21646*,-7,7,3
COc1cc(/C=C/C(=O)O)ccc1O,-1,0,5977,8,-1,-19
CC(C)CC1NC(=O)c2cc3ccccc3cc2-n2c1nc1cc(Cl)ccc1c2=O (centres undefined),-3,i,3008,-3,0,2
C=CCn1c(C)nnc1SCC(=O)N1c2ccccc2NC(=O)C1(C)C,-12,i,4051,6,-1,-9
Cc1c(OCc2nn[nH]n2)ccc2c3c(c(=O)oc12)CCCC3,-1,6,22827*,0,2,1
COCC(=O)Nc1sc2c(c1C(=O)OC)C(C(=O)OC)CC2 (centres undefined),-2,i,20588*,3,-1,-5
CCN(CC)C(=O)C1CCCN(Cc2ccc3c(c2)OCO3)C1 (centres undefined),-6,·,2466,-2,0,4
Cc1ccccc1NC(=O)/C(C#N)=C\c1cccnc1,0,0,17365*,-7,?,-6
O=C(CCl)NN=C(c1ccccc1)c1ccccc1,-7,i,4778,59*,0,-2
O=C(C1=C(O)C(=O)N(c2nccs2)C1c1ccccc1)c1cc2ccccc2o1 (centres undefined),24,i,10296,227*,-12,?
CCCCc1ccc(NC(=O)c2c(C)noc2C)cc1,0,-16,17390*,-3,-4,-10
Cc1ccc(-n2cc(CNCC3CC(=O)N(C4CC4)C3)c(-c3cccc(C)c3)n2)cc1 (centres undefined),2,i,4548,0,1,-8
CCN(C(=O)C(C)Cl)c1ccccc1 (centres undefined),-3,i,4125,8,0,-2
Cc1cccc(NC(=S)NCCc2ccc3c(c2)OCCO3)c1C,-3,0,3371,5,-1,-4
O=C(COC(=O)c1ccc(O)cc1)Nc1ccc2c(c1)OCCO2,0,1,3082,-21,0,-2
COc1ccc(NC(=O)CN(C)C(=O)c2ccc3ccccc3c2)cc1,2,-2,4354,6,-1,6
COCCN(C(=O)c1csnn1)C(C(=O)NC1CCCC1)c1ccccc1F (centres undefined),-8,0,3767,2,-1,-17
Cc1cccc(C(=O)Nc2cc(OCc3cccc(F)c3)c(Cl)cc2Cl)c1,0,i,19656*,-3,?,1
COc1ccc(CCNS(=O)(=O)CCNC(=O)c2ccc3c(c2)OCO3)cc1,-2,0,6917,4,-2,-7
O=S(=O)(c1ccc(Oc2ccc(Cl)cc2)nc1)N1CCOCC1,-4,7,4210,-4,4,-2
Cc1cc(C(=O)Nc2cccnc2)cs1,2,0,23010*,4,2,1
CCn1ncc(C2=NOC(C(=O)N3CCC(C(N)=O)CC3)C2)c1C (centres undefined),-7,i,21518*,3,?,4
O=C(Cn1ccc2ccccc2c1=O)NCCC(=O)Nc1ccc2c(c1)OCCO2,-6,i,20380*,3,?,-2
O=c1sc(Nc2ccccc2)nc2ccsc12,-5,-1,19370*,3,?,0
SMILES,Anthrax LF prot,BH1578 lux ind,Bead autofluor,MazEF act,BoNT A protease,BoNT F protease
COCCCn1c(=N)c(C(=O)NCc2ccc3c(c2)OCO3)cc2c(=O)n3cccc(C)c3nc21,0,0,5084,6,1,-3
COc1ccc(S(=O)(=O)N2CCOC23CCN(S(=O)(=O)c2cc(F)ccc2F)CC3)cc1,0,-2,5736,-2,-1,?
COCCCN=CC1=C(O)CC(C)(C)CC1=O,-3,i,23898*,4,?,-1
CCOC(=O)C1CCCN(CCC(=O)Nc2cccc(Cl)c2C)C1 (centres undefined),16,i,3668,-14,-2,-2
Cc1ccc(OC(=O)NC2CCS(=O)(=O)C2)cc1C (centres undefined),-2,0,23723*,-10,-2,-3
Cc1cc(C(=O)OCC(=O)N(C)c2ccccc2)c(C)o1,8,-3,3471,2,0,-1
CC1(C)CC(=O)C2=C(C1)N(c1ccc(F)cc1)C(=O)C2(NC(=O)c1ccccc1F)C(F)(F)F (centres undefined),-5,i,9945,4,-1,-10
O=C(Nc1ccn(Cc2ccc(Cl)cc2)n1)c1ccc2c(c1)OCO2,-2,i,24410*,4,-3,-3
Cc1nnc(SCc2ccccc2CSc2nnc(C)s2)s1,3,0,3899,1,0,-5
O=C(N/N=C/C=C/c1ccccc1[N+](=O)[O-])c1ccncc1,?,i,3912,6,-1,56*
c1ccc(Cn2c(CNc3nc4ccccc4n3CCN3CCOCC3)nc3ccccc32)cc1,0,-1,23712*,-1,?,-2
Cn1cccc1/C=C1\CC(C(C)(C)C)C/C(=C\c2cccn2C)C1=O (centres undefined),2,-2,7066,108*,3,-4
CN(Cc1nc(-c2ccccn2)no1)S(=O)(=O)c1ccc(Cl)cc1,1,0,21655*,4,4,4
CCn1cc(C(=O)NCc2ccco2)c(=O)c2cc(S(=O)(=O)N3CCC(C)CC3)ccc21,-11,0,20447*,-5,2,0
C[C@H](c1ccccc1)N1C[C@@H](COCc2ccccc2)Oc2cc(N3CC[C@@H](N(C)C)C3)ccc2S1(=O)=O,-4,·,5860,·,0,-6
CCOc1ccccc1OCC(=O)NC1CCCCC1,-4,0,10848,2,-1,-8
CC(=O)c1ccc(OCC(O)Cn2nnc3ccccc32)cc1 (centres undefined),0,-7,7190,-6,0,-3
Cc1ccc(S(=O)(=O)c2cc(C#N)c(=O)[nH]c2N)cc1,-17,0,9434,-12,0,6
Clc1ccc2c(NCc3ccccc3)ccnc2c1,-2,i,3800,25,-2,0
CC1Cc2ccccc2N1c1ncnc2c1nnn2Cc1ccccc1Cl (centres undefined),-3,1,4737,-9,0,11

# Screening results: PubChem, several laboratories
